From PubChem BioAssay (NCI)
About 79,000 compounds went through this panel and 15% of them were active in at least one assay; those are over-represented in the sample as a whole. Activity calls are given as the source filed them. Rule as the data show it: active = growth inhibition above about 70%; inactive = the rest.

Assays:
[1] = NCI Yeast Anticancer Drug Screen. Data for the rad52 strain (AID 147);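 also: 0% = growth of vehicle-treated control cultures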; conditions: S. cerevisiae rad52 mutant growth inhibition, hits give high values
Summary of the method: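 Compounds are applied to a genetically defined yeast strain lacking normal DNA damage repair, and inhibition of growth is expressed relative to cultures given vehicle only.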

[2] = NCI Yeast Anticancer Drug Screen. Data for the wt1 strain (AID 149);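 also: 0% = growth of vehicle-treated wt1 cultures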; conditions: S. cerevisiae wt1 strain (SPY 50644) growth inhibition, hits give high values
Summary of the method: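 Each compound is tested on wt1 yeast and the loss of growth versus vehicle gives the inhibition value.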

[3] = NCI Yeast Anticancer Drug Screen. Data for the rad50EPP+ strain (AID 151);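 also: 0% = growth of vehicle-treated control cultures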; conditions: S. cerevisiae rad50 mutant strain, hits give high values
Summary of the method: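 Compounds were applied to the rad50EPP+ yeast strain, which bears a defined DNA repair alteration, and growth inhibition was determined relative to vehicle-treated cultures.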

[4] = NCI Yeast Anticancer Drug Screen. Data for the rad50 strain (AID 155);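 also: 0% = growth of vehicle-only cultures of the same strain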; conditions: S. cerevisiae rad50 strain growth inhibition, hits give high values
Summary of the method: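 Vehicle-treated cultures provide the reference for the growth inhibition reported for compound-exposed, repair-deficient yeast.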

[5] = NCI Yeast Anticancer Drug Screen. Data for the mec2-1 strain (AID 157); conditions: S. cerevisiae mec2-1 strain, hits give high values
Summary of the method: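 Strain: mec2-1 (DNA repair/cell cycle alteration). Compound exposure, then growth measured; inhibition expressed relative to vehicle.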

[6] = NCI Yeast Anticancer Drug Screen. Data for the rad14 strain (AID 159);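 also: 0% = growth of vehicle-treated control cultures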; conditions: S. cerevisiae rad14 strain growth inhibition, hits give high values
Summary of the method: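 Inhibition of growth is reported for a repair-deficient yeast mutant following compound treatment, calculated relative to cultures that received vehicle.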

[7] = NCI Yeast Anticancer Drug Screen. Data for the sgs1 mgt1 strain (AID 161);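 also: 0% = growth of cultures given vehicle only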; conditions: S. cerevisiae sgs1 mgt1 strain, hits give high values
Summary of the method: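 Genetically altered yeast, compound exposure, growth inhibition relative to vehicle.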

[8] = NCI Yeast Anticancer Drug Screen. Data for the cln2 rad14 strain (AID 165);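 also: 0% = growth equal to vehicle treated cultures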; conditions: S. cerevisiae cln2 rad14 strain, hits give high values
Summary of the method: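 Compounds are applied to the cln2 rad14 yeast strain, and growth is then compared with that of vehicle-treated cultures to give inhibition.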

[9] = NCI Yeast Anticancer Drug Screen. Data for the bub3 strain (AID 167); conditions: S. cerevisiae bub3 mutant strain, hits give high values
Summary of the method: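 Mutant yeast screening strain plus compound; vehicle-treated cultures serve as the 0% inhibition reference.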

[10] = NCI Yeast Anticancer Drug Screen. Data for the wt2 strain (AID 169); conditions: S. cerevisiae wt2 strain growth inhibition, hits give high values
Summary of the method: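 This strain belongs to a panel of yeast strains with defined genetic alterations in DNA damage repair or cell cycle control. Compounds are applied, and growth inhibition is measured against vehicle-treated cultures.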

[11] = NCI Yeast Anticancer Drug Screen. Data for the mlh1 strain (AID 171);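 also: 0% = growth of vehicle-treated control cultures of the same strain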; conditions: S. cerevisiae mlh1 strain growth inhibition, hits give high values
Summary of the method: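 Growth of the mutant yeast strain after compound exposure, expressed as inhibition relative to vehicle-only controls.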

[12] = NCI Yeast Anticancer Drug Screen. Data for the sgs1 strain (AID 173);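 also: 0% = growth of vehicle-only control cultures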; conditions: S. cerevisiae sgs1 mutant, hits give high values
Summary of the method: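 Growth of a yeast strain bearing a defined genetic alteration is measured after compound treatment. Inhibition is expressed relative to vehicle-only controls.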

[13] = NCI Yeast Anticancer Drug Screen. Data for the mlh1 rad18 strain (AID 175); conditions: S. cerevisiae mlh1 rad18 strain growth inhibition, hits give high values
Summary of the method: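 Read-out is yeast growth inhibition, calculated against vehicle-only controls. The compound was applied to a strain engineered with DNA damage repair alterations.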

[14] = NCI Yeast Anticancer Drug Screen. Data for the rad18 strain (AID 177); conditions: S. cerevisiae rad18 mutant growth inhibition, hits give high values
Summary of the method: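 Growth of the mutant yeast strain after compound exposure, normalised to vehicle-only cultures.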

[15] = NCI Yeast Anticancer Drug Screen. Data for the mgt1 strain (AID 153); conditions: S. cerevisiae mgt1 mutant growth inhibition, hits give high values
Summary of the method: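 Strain: mgt1 yeast, one of a set carrying defined DNA damage repair or cell cycle control alterations. Compound-treated growth compared with vehicle.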

[16] = NCI Yeast Anticancer Drug Screen. Data for the CLN2oe strain (AID 163);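 also: 0% = growth of vehicle-only control cultures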; conditions: S. cerevisiae CLN2oe strain, hits give high values
Summary of the method: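 Growth of a genetically modified yeast strain is measured after compound exposure and compared with cultures given vehicle alone.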

[17] = at 5.0 µM (retest, dose inferred, filed as 0.5)
[18] = at 50.0 µM (retest, dose inferred, filed as 5.0)

Measured: growth inhibition

c1ccc(-c2ccnc3c2ccc2c(-c4ccccc4)ccnc23)cc1
active: [1]; at 33.0 µM 99% | [1]; at 100.0 µM 99% | [2]; at 33.0 µM 97% | [2]; at 100.0 µM 97% | [3]; at 33.0 µM 97% | [3]; at 100.0 µM 97% | [4]; at 33.0 µM 98% | [4]; [18] 97% | [4]; at 50.0 µM 91.2% | [4]; at 100.0 µM 97% | [5]; at 33.0 µM 99% | [5]; [18] 98% | [5]; at 50.0 µM 92.8% | [5]; at 100.0 µM 96% | [6]; at 33.0 µM 98% | [6]; at 100.0 µM 97% | [7]; [18] 97% | [7]; at 50.0 µM 92.1% | [8]; [18] 96% | [8]; at 50.0 µM 92% | [9]; at 33.0 µM 98% | [9]; [18] 96% | [9]; at 50.0 µM 90.3% | [9]; at 100.0 µM 97% | [10]; at 33.0 µM 98% | [10]; at 100.0 µM 97% | [11]; at 33.0 µM 98% | [11]; at 100.0 µM 98% | [12]; at 33.0 µM 98% | [12]; at 100.0 µM 96% | [13]; [18] 97% | [13]; at 50.0 µM 90.3% | [14]; at 33.0 µM 98% | [14]; at 100.0 µM 97%
inactive: [1]; at 1.2 µM 4% | [1]; at 3.7 µM 21% | [1]; at 11.0 µM 50% | [2]; at 1.2 µM 5% | [2]; at 3.7 µM -4% | [2]; at 11.0 µM 9% | [3]; at 1.2 µM 2% | [3]; at 3.7 µM -4% | [3]; at 11.0 µM 22% | [4]; at 1.2 µM 7% | [4]; at 3.7 µM 13% | [4]; [17] 2% | [4]; at 11.0 µM 67% | [5]; at 1.2 µM 22% | [5]; at 3.7 µM 24% | [5]; [17] -31% | [5]; at 11.0 µM 53% | [6]; at 1.2 µM -6% | [6]; at 3.7 µM -17% | [6]; at 11.0 µM 54% | [7]; [17] 23% | [8]; [17] 48% | [9]; at 1.2 µM 24% | [9]; at 3.7 µM 27% | [9]; [17] 11% | [9]; at 11.0 µM 60% | [10]; at 1.2 µM 0% | [10]; at 3.7 µM -3% | [10]; at 11.0 µM 11% | [11]; at 1.2 µM -7% | [11]; at 3.7 µM -8% | [11]; at 11.0 µM 46% | [12]; at 1.2 µM 12% | [12]; at 3.7 µM 11% | [12]; at 11.0 µM 62% | [13]; [17] -32% | [14]; at 1.2 µM 9% | [14]; at 3.7 µM 12% | [14]; at 11.0 µM 49%

CCCCCCc1cc(C(=O)OC/C(C)=N/NC(N)=O)c2ccccc2n1
inactive: [1]; at 1.2 µM -1% | [1]; at 3.7 µM -1% | [1]; at 11.0 µM 1% | [1]; at 33.0 µM -1% | [1]; at 100.0 µM -3% | [2]; at 1.2 µM -2% | [2]; at 3.7 µM 1% | [2]; at 11.0 µM -4% | [2]; at 33.0 µM -5% | [2]; at 100.0 µM -5% | [15]; at 1.2 µM -3% | [15]; at 3.7 µM -3% | [15]; at 11.0 µM -2% | [15]; at 33.0 µM -5% | [15]; at 100.0 µM -5% | [4]; at 1.2 µM -3% | [4]; at 3.7 µM -3% | [4]; [17] -3% | [4]; at 11.0 µM 0% | [4]; at 33.0 µM -4% | [4]; [18] 32% | [4]; at 50.0 µM 26.6% | [4]; at 100.0 µM -4% | [5]; at 1.2 µM -4% | [5]; at 3.7 µM -2% | [5]; [17] -6% | [5]; at 11.0 µM -6% | [5]; at 33.0 µM -3% | [5]; [18] 42% | [5]; at 50.0 µM -1.15% | [5]; at 100.0 µM -7% | [6]; at 1.2 µM 0% | [6]; at 3.7 µM 3% | [6]; at 11.0 µM 3% | [6]; at 33.0 µM 0% | [6]; at 100.0 µM -4% | [7]; [17] -4% | [7]; [18] 47% | [7]; at 50.0 µM 31% | [8]; [17] -1% | [8]; [18] 21% | [8]; at 50.0 µM -12.3% | [9]; at 1.2 µM 0% | [9]; at 3.7 µM -4% | [9]; [17] -2% | [9]; at 11.0 µM -2% | [9]; at 33.0 µM 3% | [9]; at 50.0 µM 68.5% | [9]; at 100.0 µM 5% | [10]; at 1.2 µM 0% | [10]; at 3.7 µM -1% | [10]; at 11.0 µM 0% | [10]; at 33.0 µM -2% | [10]; at 100.0 µM -4% | [13]; [17] -4% | [13]; [18] 50% | [13]; at 50.0 µM 61.4% | [14]; at 1.2 µM -1% | [14]; at 3.7 µM -2% | [14]; at 11.0 µM -4% | [14]; at 33.0 µM -7% | [14]; at 100.0 µM -7%
active: [9]; [18] 77%

Cc1c(C(=O)C(=O)c2ccccc2)c(C)c(C(=O)C(=O)c2ccccc2)c(C)c1C(=O)C(=O)c1ccccc1
active: [4]; [18] 86% | [5]; [18] 90% | [7]; [18] 86% | [7]; at 50.0 µM 75.7% | [8]; [17] 94% | [8]; [18] 84% | [9]; [17] 97% | [9]; [18] 91% | [13]; [18] 87% | [13]; at 50.0 µM 72.5%
inactive: [1]; at 1.2 µM -4% | [1]; at 3.7 µM -5% | [1]; at 11.0 µM -7% | [1]; at 33.0 µM -17% | [1]; at 100.0 µM -14% | [3]; at 1.2 µM 0% | [3]; at 3.7 µM -1% | [3]; at 11.0 µM -3% | [3]; at 33.0 µM -5% | [3]; at 100.0 µM -17% | [15]; at 1.2 µM -2% | [15]; at 3.7 µM -2% | [15]; at 11.0 µM -5% | [15]; at 33.0 µM -21% | [15]; at 100.0 µM -9% | [4]; at 1.2 µM -11% | [4]; at 3.7 µM -21% | [4]; [17] 11% | [4]; at 11.0 µM -29% | [4]; at 33.0 µM -12% | [4]; at 50.0 µM 54.1% | [4]; at 100.0 µM -19% | [5]; at 1.2 µM -2% | [5]; at 3.7 µM 1% | [5]; [17] 18% | [5]; at 11.0 µM -1% | [5]; at 33.0 µM -3% | [5]; at 50.0 µM 61.4% | [5]; at 100.0 µM -11% | [6]; at 1.2 µM -2% | [6]; at 3.7 µM -3% | [6]; at 11.0 µM -4% | [6]; at 33.0 µM -8% | [6]; at 100.0 µM -13% | [7]; [17] -5% | [16]; at 1.2 µM 1% | [16]; at 3.7 µM -5% | [16]; at 11.0 µM -5% | [16]; at 33.0 µM -10% | [16]; at 100.0 µM -13% | [8]; at 50.0 µM 63.1% | [9]; at 1.2 µM -2% | [9]; at 3.7 µM 0% | [9]; at 11.0 µM -2% | [9]; at 33.0 µM -8% | [9]; at 50.0 µM 56.4% | [9]; at 100.0 µM -16% | [10]; at 1.2 µM -3% | [10]; at 3.7 µM -1% | [10]; at 11.0 µM -4% | [10]; at 33.0 µM -6% | [10]; at 100.0 µM -10% | [11]; at 1.2 µM 1% | [11]; at 3.7 µM 1% | [11]; at 11.0 µM 1% | [11]; at 33.0 µM -3% | [11]; at 100.0 µM -8% | [12]; at 1.2 µM 0% | [12]; at 3.7 µM 0% | [12]; at 11.0 µM -4% | [12]; at 33.0 µM -5% | [12]; at 100.0 µM -13% | [13]; [17] 9% | [14]; at 1.2 µM -3% | [14]; at 3.7 µM -4% | [14]; at 11.0 µM -6% | [14]; at 33.0 µM -13% | [14]; at 100.0 µM -20%
